Screens deposited in PubChem by National Center for Advancing Translational Sciences (NCATS).
HPGD block – blocks human HPGD enzyme activity | P15428 | purified HPGD, NADH fluorescence kinetic, PGE2 substrate | Potency, µM, without a hit: at the top dose activity change, negative = inhibition, most hits filed as inhibitors | actives 4.3% (n = 150,000) | AID 894; active means well fitted inhibition curve with a large enough effect, not every such curve was filed as active; inconclusive means small, poorly fitted or top-dose-only effect, or another doubt; inactive means no such curve, though single readings can be large or run the other way; further: potency means the concentration at half of the fitted maximal effect
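NADH formation kinetics: reaction with 30 uM PGE2 and 1 mM NAD+ (final), 20 nM enzyme, Tris-HCl pH 8 with Tween 20, after 15 min compound preincubation at room temperature. Fluorescence change, last versus first of five reads.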
aGal spleen mod – alpha-galactosidase A (human) modulation | human spleen homogenate, 4MU-alpha-Gal fluorescence, 40 min | P06280 | Potency, µM (series often up to 80 µM), for inactives: top-dose activity change, negative = inhibition, actives largely listed as inhibitors | actives 0.008% (n = 240,000) | AID 2107;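 further: potency means the concentration at half of the fitted maximal effect; 0% = enzyme with vehicle and -100% = no enzyme basal signal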
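Spleen homogenate 1 ug + cpd (titration) + 4-MU-alpha-D-galactopyranoside 1 mM; 37C 40 min; 50 mM citrate/phosphate pH 5.0, 0.01% Tween-20; stop pH 10; fluorescence 365/440; AC50 via Hill.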
ALOX12 inhib – inhibitors of human 12-lipoxygenase (ALOX12); Potency, µM (titrated, usually from 57.1 µM), inactives show top-dose activity change, negative = inhibition, most hits filed as inhibitors; actives 0.12% (n = 150,000); P18054; AID 1452; purified 12-hLO, xylenol orange hydroperoxide absorbance; further: potency means the concentration at half of the fitted maximal effect; nearly all actives have a fitted effect of over 55% in size
Target sequence (P18054 whole entry, looked up): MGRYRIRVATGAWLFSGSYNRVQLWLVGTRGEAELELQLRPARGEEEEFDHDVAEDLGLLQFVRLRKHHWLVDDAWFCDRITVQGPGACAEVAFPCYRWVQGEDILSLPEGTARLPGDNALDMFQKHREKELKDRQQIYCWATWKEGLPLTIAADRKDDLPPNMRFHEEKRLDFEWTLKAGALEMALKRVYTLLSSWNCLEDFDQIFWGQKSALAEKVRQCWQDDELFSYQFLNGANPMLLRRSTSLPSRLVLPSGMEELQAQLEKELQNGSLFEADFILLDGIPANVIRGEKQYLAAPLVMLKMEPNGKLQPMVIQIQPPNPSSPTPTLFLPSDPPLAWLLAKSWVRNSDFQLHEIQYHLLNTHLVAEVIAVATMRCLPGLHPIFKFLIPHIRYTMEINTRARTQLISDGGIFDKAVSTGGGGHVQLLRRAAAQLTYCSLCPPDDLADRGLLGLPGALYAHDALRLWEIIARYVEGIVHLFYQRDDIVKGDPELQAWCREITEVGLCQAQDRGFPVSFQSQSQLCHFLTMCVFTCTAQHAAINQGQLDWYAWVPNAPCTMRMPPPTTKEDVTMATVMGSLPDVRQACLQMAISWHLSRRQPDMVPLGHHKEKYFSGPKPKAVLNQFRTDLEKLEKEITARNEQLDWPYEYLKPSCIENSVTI
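Hydroperoxide output read as Fe(III)-xylenol orange absorbance, 573-to-405 nm ratio, after 30 min reaction with 40 uM arachidonic acid. Enzyme: 150 nM purified human 12hLO, 15 min compound preincubation; 25 mM Hepes pH 7.0, room temperature.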
ALDH1A1 block – inhibitors of human aldehyde dehydrogenase 1A1; P00352; Purified ALDH1A1, NADH fluorescence, propionaldehyde substrate; Potency, µM (titrated, usually from 75.3 µM), inactives show at the top dose activity, negative = inhibition, hits mostly inhibitors; actives 7.3% (n = 220,000); AID 1030; active means well fitted inhibition curve with a large enough effect, not every such curve was filed as active; inconclusive means small, poorly fitted or top-dose-only effect, or another doubt; inactive means no such curve, though single readings can be large or run the other way;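 further: potency means the concentration at half of the fitted maximal effect; plate controls were no enzyme wells and a reference inhibitor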
GLA inh pH 4.5 – inhibitors of human alpha-galactosidase A at pH 4.5; P06280; purified enzyme, 4-MU-alpha-Gal fluorescence, pH 4.5; activity change, negative = inhibition, % at 105 µM; 230,000 tested, under 10 active; AID 1467;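 further: 0% = full activity with enzyme and -100% = basal without enzyme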
PNC assembly inh – blocks assembly of the perinucleolar compartment. PC3M PTB-GFP, PNC prevalence imaging, 16 h; hits give low values. activity change (PNC), negative = inhibition, % at 10 µM. actives 3.1% (n = 140,000);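 active means readout at or below -70, meaning at least 70% loss of cells showing the perinucleolar compartment, a nuclear body marking cancer cells; inconclusive means readout between -30 and a set limit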;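 further: plate controls were DMSO wells for no effect and camptothecin positive control wells for full effect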
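Read-out is percentage of cells bearing a perinucleolar compartment, from automated 20x imaging of fixed, Hoechst-stained PC3M PTB-GFP cells. Cells were seeded 4 h, then exposed 16 h to compound (23 nl of library stock) in duplicate plates.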
* marks the source's active call; other numbers are inactive results; ? = inconclusive; / = not tested or not shown; [ ] = dose if it differs, or a comment. Compounds with a hit are over-represented: about 10% of the library has one in this group of screens. Unless noted, the call rests on the fitted dose curve; in most records, active means well fitted curve in the direction sought with a large enough effect; inconclusive means small, poorly fitted or top-dose-only effect, or another doubt; inactive means no such curve, though single readings can be large; an effect the other way counts as inactive or inconclusive. Unless noted, on the % scale 0 is the no-effect control and ±100 the full control effect.

SMILES	HPGD block	aGal spleen mod	ALOX12 inhib	ALDH1A1 block	GLA inh pH 4.5	PNC assembly inh
O=C(NCCc1csc(-c2ccccc2)n1)c1ccc(Br)o1	?	1.4%	3.8%	-14.8%	-7.5	-22.6
Cc1cc2c(=O)n(Cc3ccco3)c(SCC(=O)NCc3ccco3)nc2s1	-17.5%	3.8%	-5.6%	7.94µM*	2.7	-2.4
CCOC(=O)c1sc(NC(=O)CCN2CCN(CC)CC2)c(C(=O)OCC)c1C	/	5.7%	/	10µM*	-5.6	/
COc1ccc(/C=N/n2c(-c3ccc(C)cc3)n[nH]c2=S)cc1OC	/	3.5%	/	/	0.9	/
CCOC(=O)c1nn(-c2cccc(C)c2)c2nc(-c3ccccc3)c(C#N)c(=O)n12	?	17.9%	-12.3%	?	8.2	-116.6*
CC(=O)N1CCC2(CC1)CN(c1ccncc1)C2	-12.6%	3.9%	7.2%	10.3%	/	/
CN1CCN(NC(=O)c2cc(S(=O)(=O)N3CCOCC3)c(Cl)cc2Cl)CC1	-8.3%	-4.1%	1.4%	6.1%	3.7	38.0
CC(=O)C1=C(C)NC(SCC(=O)c2ccccc2)=C(C#N)C1CC(C)C (configuration not stated)	31.6µM*	0.7%	-22.4%	7.08µM*	-3.6	5.9
COc1ccc(NC(=O)C(Sc2nnc3ccccn23)c2ccccc2)cc1Cl (configuration not stated)	-16.6%	4.7%	-3.9%	?	1.2	-4.7
CN(C)c1ccc(CNC(=O)C2CCN(S(=O)(=O)c3ccc4c(c3)CCC(=O)N4)CC2)cc1	-14.6%	5.3%	3.2%	17.8µM*	2.8	13.4
Cc1ccc2nc(-c3ccc(N)cc3)sc2c1S(=O)(=O)O	?	?	-1.1%	?	/	/
CCOC(=O)C1CCN(C(=O)COc2ccc(S(=O)(=O)N3CCCC3)cc2C)CC1	/	11.2%	/	17.8µM*	-11.4	/
CCCCC(=O)Nc1sc2c(c1C(=O)OCC)CCC(C=O)=C2Cl	-11.5%	-1.0%	-1.3%	10µM*	7.6	-5.4
CCn1c(=O)cc(SCC(=O)NCC2CCCO2)c2ccccc21 (configuration not stated)	?	15.2%	0.0%	?	6.8	?
O=C(NCc1ccccc1)C(c1ccccc1)N(Cc1ccc2c(c1)OCO2)C(=O)Cc1cccs1 (configuration not stated)	-13.4%	9.3%	-2.9%	?	4.8	-108.4*
O=C(COc1ccc(/C=N/NC(=O)c2cc3ccccc3o2)cc1Cl)Nc1ccccc1	?	-8.9%	-0.8%	?	12.6	-119.2*
Cc1ccc2cc3cc(C(=O)NCCN4CCOCC4)oc3nc2c1	?	4.2%	0.2%	?	0.3	-100.0*
CN(C)C(=O)[C@H]1C[C@@H]1[C@H](NC(=O)OCc1ccccc1)c1ccccc1	-7.4%	-0.7%	-2.9%	-11.7%	-6.1	/
Cc1ccc(NS(=O)(=O)c2ccc(Cl)s2)cc1S(=O)(=O)N(C)C	1.8%	-11.0%	-4.9%	3.16µM*	-2.3	-6.5
CC1CCc2c(C(=O)Nc3nccs3)csc2C1 (configuration not stated)	7.08µM*	-0.9%	-13.9%	1.7%	-5.3	9.6
Cc1cc(NC(=O)CSc2n[nH]c(N)n2)no1	/	-3.9%	/	6.6%	-7.9	/
CC(C)=CCCC(C)NC(=O)NC1CCCCC1 (configuration not stated)	35.5µM*	?	-2.5%	-0.2%	8.9	0.0
Cc1ccc(NC(=O)C(C)Sc2nnc(-c3cccnc3)o2)cc1 (configuration not stated)	-26.9%	7.4%	-1.6%	1.5%	7.2	-29.2
Cc1nc(NC(=O)/C=C/c2ccccc2)sc1C(=O)N1CCCCC1	/	3.6%	/	-4.4%	-3.1	/
CC(C)N(C)C	-8.2%	11.3%	0.3%	7.0%	/	/
SMILES	HPGD block	aGal spleen mod	ALOX12 inhib	ALDH1A1 block	GLA inh pH 4.5	PNC assembly inh
c1ccc(N2CCN(Cc3nnnn3C3CCCCC3)CC2)cc1	-7.4%	2.3%	3.7%	28.2µM*	3.3	4.3
Cc1sccc1/C=N/NC(=O)c1cccc2ccccc12	-6.8%	5.0%	-4.0%	4.6%	2.4	-103.7*
NC(=O)COC(=O)c1ccccc1Nc1ccc(SC(F)F)cc1	11.2µM*	-3.3%	-7.3%	5.8%	-9.9	64.8
CC/C(=N/OC(=O)c1cccc(C)c1)C(=O)c1cccs1	/	-2.5%	/	?	-3.7	/
O=C(CN1C(=O)/C(=C2\SC(=S)N(C3CCS(=O)(=O)C3)C2=O)c2ccccc21)Nc1ccccc1 (configuration not stated)	-8.6%	-2.3%	-0.4%	7.08µM*	4.6	-2.2
COC(=O)C(C)(C)ONC(=O)Nc1ccccc1Cl	/	2.2%	/	16.3%	2.5	/
O=C(NC1CCCCC1)c1ccc(N2CCCC2=O)cc1	8.91µM*	4.4%	-3.1%	3.9%	7.0	-27.6
c1ccc(Cc2nnc3sc(-c4cccs4)nn23)cc1	8.91µM*	12.0%	4.7%	2.82µM*	0.5	-25.9
CCCNC(=S)NNC(=O)c1cccs1	/	-0.6%	/	-7.3%	-10.1	/
c1ccc2sc(Nc3nc4cc5c(cc4s3)OCO5)nc2c1	?	-0.8%	1.1%	?	-3.0	-123.8*
CCCCNC(=S)NNC(=O)c1csc(C)c1CC	-18.3%	9.7%	-3.7%	3.8%	-4.5	49.8
COc1ccc(N2CCn3c2nc2c3c(=O)n(CCc3ccccc3)c(=O)n2C)c(OC)c1	-1.6%	7.5%	-5.1%	?	0.1	16.8
CCCn1c(-c2ccc(F)cc2)nc2c(NCCN(CC)CC)nc(C)nc21	?	3.3%	2.1%	?	-8.3	/
CCCC/C=C/[C@@H](c1ccccc1)C1COC(=O)CC1O (some centres not stated)	/	15.5%	/	/	/	/
Cc1ccc(NC(=O)CSc2nnc3ccccn23)cc1S(=O)(=O)N1CCOCC1	/	2.4%	/	7.5%	9.1	/
C=CCNc1sc(C(=O)c2cccs2)c(N)c1C#N	-6.7%	-1.7%	0.3%	?	-5.9	-118.9*
O=C(CN1CCN(CCO)CC1)Nc1ccccc1	-12.9%	5.3%	-2.2%	?	-0.4	-100.0*
CC(=O)CSc1ncnc2c1oc1ccccc12	-24.1%	7.3%	1.8%	-4.8%	5.0	-24.9
Cc1ccc(Nc2nc(N)nc(CN3CCN(Cc4ccc5c(c4)OCO5)CC3)n2)cc1C	/	5.7%	/	7.94µM*	4.4	/
CC(C)Cn1c2c(c(O)c(C(=O)Nc3nccs3)c1=O)CCCC2	-4.8%	2.4%	-9.2%	14.1µM*	-3.5	15.0
Cc1sc2ncnc(N3CCC(C)CC3)c2c1C	22.4µM*	3.8%	-1.4%	2.8%	9.7	-12.7
